Assay results reported in PubChem BioAssay (Tox21).
Where a structure was tested more than once in an assay, its records may differ in their call. Calls of active or inactive are those of the source. A call without a number means that no potency is given here. Unless noted, the call rests on the fitted dose curve; in most records, active means well fitted curve in the direction sought with a large enough effect in the repeat runs; inconclusive means weak or mixed curves; inactive means no such curve, though single readings can be large; an effect the other way counts as inactive or inconclusive.

What was measured:
[1] = qHTS assay for small molecule agonists of the p53 signaling pathway - cell viability (AID 651633; calls by dose curve; further: nearly all actives have a fitted effect of over 30% in size; further: potency means the concentration at half of the fitted maximal effect); conditions: p53RE-bla HCT-116 viability, ATP luminescence, 16 h; series mostly up to 83.3 µM
Method in brief: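 p53RE-bla cells were treated with compound for 16 hours at 37 C. Cytotoxicity was then measured as CellTiter-Glo luminescence after 30 min at room temperature.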

[2] = qHTS assay for small molecules that induce genotoxicity in human embryonic kidney cells expressing luciferase-tagged ATAD5 - cell viability (AID 651634; calls by dose curve; further: nearly all actives have a fitted effect of over 25% in size; further: potency means the concentration at half of the fitted maximal effect); conditions: HEK293T ATAD5-luc cells viability, CellTiter-Fluor, 15.5 h; series mostly up to 83.3 µM
Method in brief: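 HEK293T cells expressing luciferase-tagged ATAD5 were exposed to compound or DMSO for 15.5 hr at 37C, 5% CO2. Viability was then read as live-cell protease activity by CellTiter-Fluor fluorescence after 30 min at 37C.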

[3] = qHTS assay for small molecule disruptors of the mitochondrial membrane potential - cell viability (AID 720634; calls by dose curve; further: nearly all actives have a fitted effect of over 20% in size; further: potency means the concentration at half of the fitted maximal effect); conditions: HepG2 viability, ATP luminescence (CellTiter-Glo), 1 h; series mostly up to 83.2 µM
Method in brief: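 HepG2 cells seeded overnight at 37 C, then exposed to compound or DMSO for 1 hr at 37 C, 5% CO2. m-MPI dye added, then CellTiter-Glo for 30 min at room temperature; viability read as ATP luminescence.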

[4] = qHTS assay to test for compound auto fluorescence at 590 nm (red) in HepG2 cells (AID 720674); conditions: HepG2 autofluorescence, red 540/590 nm, 1 h; series mostly up to 46 µM
Method in brief: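 Seeding: 2,000 HepG2 cells/well, MEM/10% FBS, overnight 37 C. Dosing: compound vs DMSO. Incubation: 1 hr, 37 C, 5% CO2. Read: fluorescence 540 ex/590 em, Rose Bengal sodium as red reference.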

[5] = qHTS assay to test for compound auto fluorescence at 535 nm (green) in HepG2 cells (AID 720675); conditions: green autofluorescence 485/535 nm, 1 h; series mostly up to 46 µM
[6] = qHTS assay to test for compound auto fluorescence at 460 nm (blue) in HEK293 cells (AID 720678); conditions: blue autofluorescence 405/460 nm; series mostly up to 46 µM
Method in brief: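 Blue read-out at excitation 405 nm and emission 460 nm follows overnight compound exposure of HEK293 cells at 37C in 5% CO2. Activity is given as auto fluorescence equivalency to triamterene.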

[7] = qHTS assay to test for compound auto fluorescence at 590 nm (red) in HEK293 cells (AID 720679); conditions: red autofluorescence 540/590 nm; series mostly up to 46 µM
Method in brief: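 Red channel, Ex/Em 540/590nm; signal expressed as equivalency to Rose Bengal sodium. HEK293, 2,000 cells/well, 10% dialyzed FBS; 23 nL compound pinned after 4-5 hr attachment; overnight 37C/5% CO2 before reading.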

[8] = qHTS assay to test for compound auto fluorescence at 535 nm (green) in HEK293 cells (AID 720680); conditions: green autofluorescence 485/535 nm; series mostly up to 46 µM
[9] = qHTS assay to test for compound auto fluorescence at 460 nm (blue) in HEK293 cell free culture (AID 720681); conditions: cell-free medium, autofluorescence 405/460 nm (blue); series mostly up to 46 µM
Method in brief: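 Compounds were added to cell-free DMEM with 10% FBS and fluorescence read directly. The blue channel used 405 nm excitation and 460 nm emission, with triamterene as the reference fluorophore.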

[10] = qHTS assay to test for compound auto fluorescence at 535 nm (green) in HEK293 cell free culture (AID 720682); conditions: cell-free medium, green autofluorescence 485/535 nm; series mostly up to 46 µM
Method in brief: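 Using fluorescein as calibrant, autofluorescence was quantified at 485/535 nm in cell-free DMEM containing 10% FBS after pintool addition of compound or vehicle.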

[11] = qHTS assay to test for compound auto fluorescence at 590 nm (red) in HEK293 cell free culture (AID 720683); conditions: cell-free medium autofluorescence, Ex540/Em590 red; series mostly up to 46 µM
Method in brief: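 Cell-free wells of DMEM with 10% FBS received compound, and intrinsic fluorescence was read at excitation/emission 540/590 nm. Values expressed as equivalence to Rose Bengal sodium.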

[12] = qHTS assay to test for compound auto fluorescence at 590 nm (red) in HepG2 cell free culture (AID 720684); conditions: cell-free medium autofluorescence, red 540/590 nm; series mostly up to 46 µM
Method in brief: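 Compound was pinned into wells holding MEM with 10% FBS and no cells, and red fluorescence was read at Ex/Em 540/590 nm. Signal is expressed as auto fluorescence equivalency relative to Rose Bengal sodium.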

[13] = qHTS assay to test for compound auto fluorescence at 460 nm (blue) in HepG2 cell free culture (AID 720685); conditions: Cell-free culture medium, blue autofluorescence 405/460 nm; series mostly up to 46 µM
Method in brief: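 Compound (23 nL) or DMSO pinned into cell-free MEM with 10% FBS; blue fluorescence read at 405/460 nm excitation/emission, expressed as auto-fluorescence equivalency to triamterene.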

[14] = qHTS assay to test for compound auto fluorescence at 535 nm (green) in HepG2 cell free culture (AID 720686); conditions: Cell-free medium, green autofluorescence 485/535 nm; series mostly up to 46 µM
[15] = qHTS assay to test for compound auto fluorescence at 460 nm (blue) in HepG2 cells (AID 720687); conditions: autofluorescence 405/460 nm, 1 h; series mostly up to 46 µM
Method in brief: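 HepG2 cells in MEM with 10% FBS, attached overnight at 37 C, were exposed to compound or DMSO for 1 hr at 37 C, 5% CO2. Blue fluorescence was read at 405/460 nm, with triamterene as reference fluorophore.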

[16] = molecular target: Glucocorticoid receptor (Homo sapiens) (UniProt P04150); experiment: qHTS assay to identify small molecule agonists of the glucocorticoid receptor (GR) signaling pathway (AID 720691; active means well fitted activation curve with a large enough effect in the signal ratio in the repeat runs, not every such curve was filed as active; inconclusive means weak or mixed curves, or effect the other way; inactive means no such curve, though single readings can be large or run the other way; the % refers to the signal ratio; further: potency means the concentration at half of the fitted maximal effect); conditions: GR-bla HeLa, beta-lactamase reporter ratio, 18 h; activation: at 62.4 µM (top of the series)
Method in brief: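 GR-bla HeLa cells (beta-lactamase reporter under glucocorticoid response element) were plated 4 h at 37 C/5% CO2, given compounds in DMSO, and incubated 18 h at 37 C. LiveBLAzer B/G FRET substrate was added for 2 h at room temperature, then fluorescence intensity read.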

[17] = qHTS assay for small molecule disruptors of the mitochondrial membrane potential (AID 720635); conditions: HepG2 mitochondrial membrane potential, Mito-MPS dye ratio; series mostly up to 83.2 µM; further: potency means the concentration at half of the fitted maximal effect
Method in brief: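 HepG2 cells exposed to compound 1 hr at 37C, then Mito-MPS dye 30 min. Ratio read of aggregate (540/590 nm) versus monomer (490/535 nm) fluorescence.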

[18] = qHTS assay for small molecules that induce genotoxicity in human embryonic kidney cells expressing luciferase-tagged ATAD5 (AID 651632); conditions: HEK293T ATAD5-luciferase induction, 16 h; series mostly up to 83.3 µM; further: nearly all actives have a fitted effect of over 15% in size
Method in brief: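 HEK293T cells carrying a luciferase reporter tagged to ATAD5 were exposed to compound or DMSO vehicle for 16 hr at 37C, 5% CO2. Amplite was added, and after 30 min at room temperature luciferase activity was read as a marker of ATAD5 induction.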

[19] = molecular target: Glucocorticoid receptor (Homo sapiens) (UniProt P04150); experiment: qHTS assay to identify small molecule antagonists of the glucocorticoid receptor (GR) signaling pathway (AID 720692; active means well fitted inhibition curve with a large enough effect in the signal ratio in the repeat runs, not every such curve was filed as active; inconclusive means weak or mixed curves, or effect the other way; inactive means no such curve, though single readings can be large or run the other way; the % refers to the signal ratio); conditions: GR-bla HeLa, beta-lactamase FRET ratio, dexamethasone-stimulated, 18 h; series mostly up to 58.5 µM
Method in brief: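 GR-bla HeLa cells (beta-lactamase reporter under glucocorticoid response element) were pre-plated 4 h at 37 C, treated with compounds plus 5 nM dexamethasone (final) for 18 h, then read by LiveBLAzer B/G FRET fluorescence after 2 h.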

Sequence of Glucocorticoid receptor (Homo sapiens) (P04150 whole entry, looked up): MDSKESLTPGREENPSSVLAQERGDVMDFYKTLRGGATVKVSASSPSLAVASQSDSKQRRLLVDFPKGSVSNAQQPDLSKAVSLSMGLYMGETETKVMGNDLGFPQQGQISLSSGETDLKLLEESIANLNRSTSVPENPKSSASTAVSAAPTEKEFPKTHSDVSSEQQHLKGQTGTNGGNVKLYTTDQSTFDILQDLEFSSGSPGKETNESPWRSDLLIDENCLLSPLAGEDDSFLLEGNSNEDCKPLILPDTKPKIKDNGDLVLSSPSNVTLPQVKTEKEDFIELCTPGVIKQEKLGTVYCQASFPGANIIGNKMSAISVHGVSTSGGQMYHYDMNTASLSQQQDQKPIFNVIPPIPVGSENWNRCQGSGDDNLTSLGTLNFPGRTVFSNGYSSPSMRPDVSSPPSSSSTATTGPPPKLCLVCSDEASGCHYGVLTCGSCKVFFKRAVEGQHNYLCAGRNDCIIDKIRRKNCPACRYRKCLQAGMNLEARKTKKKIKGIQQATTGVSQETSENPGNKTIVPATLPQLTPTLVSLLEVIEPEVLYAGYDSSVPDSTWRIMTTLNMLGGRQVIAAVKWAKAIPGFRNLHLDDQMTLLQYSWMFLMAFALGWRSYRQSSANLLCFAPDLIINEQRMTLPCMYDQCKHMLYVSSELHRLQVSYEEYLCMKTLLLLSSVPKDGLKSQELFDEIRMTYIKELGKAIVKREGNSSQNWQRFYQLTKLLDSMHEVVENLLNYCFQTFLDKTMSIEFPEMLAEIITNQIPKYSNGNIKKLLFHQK

Structure (SMILES) | Potency [1] | Potency [2] | Potency [3] | Potency [4] | Potency [5] | Potency [6] | Potency [7] | Potency [8] | Potency [9] | Potency [10] | Potency [11] | Potency [12] | outcome [13] | Potency [14] | outcome [15] | Potency [16] | Potency [17] | Potency [18] | Potency [19]
CCN(CC)CCCC(C)Nc1cc(/C=C/c2ccccc2Cl)nc2cc(Cl)ccc12 (configuration not stated) | inactive | inactive | inactive | inactive | inactive | inactive | inactive | inactive | inactive | inactive | inactive | inactive | inactive | inactive | inactive | inactive |  |  | 
COC(=O)[C@H]1[C@H]2C[C@@H]3c4[nH]c5ccccc5c4CCN3C[C@H]2C[C@@H](OC(=O)c2cc(OC)c(OC)c(OC)c2)[C@@H]1OC | 5.31 µM (active) and inactive | inactive | inactive | inactive | inactive | inactive | inactive | inactive | inactive | inactive | inactive | inactive | inactive | inactive | inactive |  | 3.35 µM (active) |  | 
O=C(Nc1ccc(Br)cc1)c1cc(Br)c(Br)s1 |  |  | 3.35 µM (active) | inactive | inactive | inactive | inactive | inactive | inactive | inactive | inactive | inactive |  | inactive | inactive |  | 0.668 µM (active) | inactive | 
S=C1SCN(Cc2ccccc2)CN1Cc1ccccc1 |  |  | inactive | inactive |  | inactive | inactive | inactive | inactive | inactive | inactive | inactive | inactive | inactive | inactive |  |  | inactive | 
CC#CCC(C)[C@H](O)/C=C/[C@@H]1[C@H]2c3cccc(CCCC(=O)O)c3O[C@H]2C[C@H]1O (some centres not stated) | inactive | inactive | inactive | inactive | inactive | inactive | inactive | inactive | inactive | inactive | inactive | inactive | inactive | inactive | inactive | inactive |  |  | 
C=Cc1c(C)c2cc3nc(cc4[nH]c(cc5nc(cc1[nH]2)C(C)=C5CCC(=O)OC)c(CCC(=O)O)c4C)[C@@]1(C)C3=CC=C(C(=O)OC)[C@H]1C(=O)OC |  |  | inactive | inactive | inactive | inactive | inactive | inactive | inactive | inactive | inactive | inactive |  | inactive | inactive | inactive | 1.88 µM (active) | inactive | 
O=S(=O)(O)c1cc(O)c2c(N=Nc3ccc(Nc4ccccc4)c4c(S(=O)(=O)O)cccc34)cc(S(=O)(=O)O)cc2c1 |  |  | inactive | inactive | inactive | inactive | inactive | inactive | inactive | inactive | inactive | inactive | inactive | inactive | inactive |  |  | inactive | inactive
C[C@@H]1C[C@H]2[C@@H]3CCC4=CC(=O)C=C[C@]4(C)[C@@]3(F)[C@@H](O)C[C@]2(C)[C@@]1(O)C(=O)COC(=O)c1cccc(S(=O)(=O)O)c1 | inactive | inactive | inactive | inactive | inactive | inactive | inactive | inactive | inactive | inactive | inactive | inactive | inactive | inactive | inactive | 0.338 µM [inconclusive] (active) |  |  | 
CC[C@@]1(O)C[C@H](O[C@H]2C[C@H](N(C)C)[C@H](O[C@H]3C[C@H](O)[C@H](O[C@H]4CCC(=O)[C@H](C)O4)[C@H](C)O3)[C@H](C)O2)c2c(cc3c(c2O)C(=O)c2c(O)cccc2C3=O)[C@H]1C(=O)OC | inactive | 15 µM (active) | inactive | inactive | inactive | inactive | inactive | inactive | inactive | inactive | inactive | inactive | inactive | inactive | inactive | 10.7 µM [inconclusive] (active) |  |  | 
